In article PMC7862700, “An all-to-all approach to the identification of sequence-specific readers for epigenetic DNA modifications on cytosine” one finds binding signal data, which are given here for one sequence.

Holding throughout (experiment): DAPPL (digital affinity profiling via proximity ligation, sequencing); 10 mM Tris-HCl pH 7.5, 50 mM NaCl, 1 mM DTT, 4% glycerol, room temperature, 30 min; GST-TFs on glutathione beads, 16-mer random dsDNA library, 0.1% formaldehyde crosslink after washing; high values mean tight binding
The target in test [1] is T1, FEV (Homo sapiens, UniProt Q99581 1-238).
T1 sequence: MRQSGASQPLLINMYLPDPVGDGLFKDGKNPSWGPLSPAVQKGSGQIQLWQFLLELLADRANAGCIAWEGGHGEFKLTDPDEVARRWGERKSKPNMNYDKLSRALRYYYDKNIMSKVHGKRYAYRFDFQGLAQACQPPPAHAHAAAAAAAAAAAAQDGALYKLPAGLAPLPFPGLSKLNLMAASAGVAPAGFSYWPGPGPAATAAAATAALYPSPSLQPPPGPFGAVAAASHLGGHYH
To be noted: protein: recombinant; tags: N-terminal GST; dsDNA, one strand shown. An outline of the steps:
(§1)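 Binding signal is given per hexamer as its read frequency for a factor divided by its frequency in the tag-only sample. GST-fused human transcription factors were expressed in yeast, captured on glutathione beads, barcoded with DNA and pooled with that sample, then incubated with 200 nmole of a 16-mer random double-stranded DNA library in Tris/NaCl/DTT/glycerol buffer for 30 min at room temperature. The pools were then washed, crosslinked, proximity-ligated, amplified by PCR and sequenced on an Illumina NextSeq500.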

Test [2] addresses ETV5 (Homo sapiens, UniProt P41161 1-510). Conditions: protein: recombinant; tags: N-terminal GST; dsDNA, one strand shown. The gist of the method: as §1
For test [3], the target named is HSF1 (Homo sapiens, UniProt Q00613 1-529). Conditions: protein: recombinant; tags: N-terminal GST; chain copies: 3; dsDNA, one strand shown. An outline of the steps:
as §1

In test [4] the target is T2, SPIC (Homo sapiens, UniProt Q8N5J4 1-248).
T2 sequence: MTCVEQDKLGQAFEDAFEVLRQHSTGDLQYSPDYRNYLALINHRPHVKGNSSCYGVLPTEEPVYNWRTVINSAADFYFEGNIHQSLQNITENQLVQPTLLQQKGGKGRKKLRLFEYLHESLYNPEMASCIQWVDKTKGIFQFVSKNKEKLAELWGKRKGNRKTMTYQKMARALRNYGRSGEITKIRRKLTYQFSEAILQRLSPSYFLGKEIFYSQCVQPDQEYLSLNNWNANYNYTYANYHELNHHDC
Conditions: protein: recombinant; tags: N-terminal GST; dsDNA, one strand shown. An outline of the steps: as §1

The target in test [5] is ELF4 (Homo sapiens, UniProt Q99607 1-663). To be noted: protein: recombinant; tags: N-terminal GST; dsDNA, one strand shown. An outline of the steps: as §1
In test [6] the target is T3, ELK4 (Homo sapiens, UniProt P28324-2 1-405).
T3 sequence: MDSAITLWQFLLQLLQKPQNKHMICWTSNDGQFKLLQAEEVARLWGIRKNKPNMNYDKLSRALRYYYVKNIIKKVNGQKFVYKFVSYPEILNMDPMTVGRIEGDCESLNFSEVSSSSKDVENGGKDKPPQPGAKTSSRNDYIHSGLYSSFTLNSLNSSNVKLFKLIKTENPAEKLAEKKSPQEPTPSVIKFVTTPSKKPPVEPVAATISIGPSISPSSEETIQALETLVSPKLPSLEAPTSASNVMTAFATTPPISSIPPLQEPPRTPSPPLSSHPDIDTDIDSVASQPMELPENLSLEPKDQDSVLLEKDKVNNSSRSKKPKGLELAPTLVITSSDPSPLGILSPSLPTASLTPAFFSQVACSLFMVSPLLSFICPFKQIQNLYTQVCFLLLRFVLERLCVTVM
Conditions: protein: recombinant; tags: N-terminal GST; dsDNA, one strand shown. An outline of the steps: as §1

Test [7] addresses T4, ETV2 (Homo sapiens, UniProt O00321 1-342).
T4 sequence: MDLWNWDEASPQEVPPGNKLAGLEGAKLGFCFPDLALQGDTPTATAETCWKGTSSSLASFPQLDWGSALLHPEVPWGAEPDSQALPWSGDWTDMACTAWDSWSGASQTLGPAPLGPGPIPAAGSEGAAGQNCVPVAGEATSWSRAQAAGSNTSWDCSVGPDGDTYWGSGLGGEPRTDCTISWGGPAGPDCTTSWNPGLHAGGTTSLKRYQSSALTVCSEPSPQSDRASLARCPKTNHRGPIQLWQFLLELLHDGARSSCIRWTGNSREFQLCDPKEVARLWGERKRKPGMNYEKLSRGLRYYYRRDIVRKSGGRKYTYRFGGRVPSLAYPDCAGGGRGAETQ
To be noted: protein: recombinant; tags: N-terminal GST; dsDNA, one strand shown. An outline of the steps:
as §1

The target in test [8] is T5, ELF3 (Homo sapiens, UniProt P78545 1-371).
T5 sequence: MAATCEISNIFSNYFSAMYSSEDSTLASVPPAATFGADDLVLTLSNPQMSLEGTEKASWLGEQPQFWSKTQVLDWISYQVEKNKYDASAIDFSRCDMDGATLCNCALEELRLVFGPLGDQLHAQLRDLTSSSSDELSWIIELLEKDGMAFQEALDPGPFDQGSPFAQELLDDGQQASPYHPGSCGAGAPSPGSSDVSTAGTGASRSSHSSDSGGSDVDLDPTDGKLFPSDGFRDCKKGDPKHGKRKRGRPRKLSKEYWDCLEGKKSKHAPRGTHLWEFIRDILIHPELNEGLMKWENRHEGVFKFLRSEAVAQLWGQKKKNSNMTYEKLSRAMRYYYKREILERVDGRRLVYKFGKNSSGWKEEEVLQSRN
Conditions: protein: recombinant; tags: N-terminal GST; dsDNA, one strand shown. The gist of the method:
as §1

The target of test [9] is CRX (Homo sapiens, UniProt O43186 1-299). To be noted: protein: recombinant; tags: N-terminal GST; dsDNA, one strand shown. An outline of the steps:
as §1

For test [10], the target named is ETV1 (Homo sapiens, UniProt P50549 1-477). To be noted: protein: recombinant; tags: N-terminal GST; dsDNA, one strand shown. The gist of the method:
as §1

The target of test [11] is T6, ERF (Homo sapiens, UniProt P50548 1-548).
T6 sequence: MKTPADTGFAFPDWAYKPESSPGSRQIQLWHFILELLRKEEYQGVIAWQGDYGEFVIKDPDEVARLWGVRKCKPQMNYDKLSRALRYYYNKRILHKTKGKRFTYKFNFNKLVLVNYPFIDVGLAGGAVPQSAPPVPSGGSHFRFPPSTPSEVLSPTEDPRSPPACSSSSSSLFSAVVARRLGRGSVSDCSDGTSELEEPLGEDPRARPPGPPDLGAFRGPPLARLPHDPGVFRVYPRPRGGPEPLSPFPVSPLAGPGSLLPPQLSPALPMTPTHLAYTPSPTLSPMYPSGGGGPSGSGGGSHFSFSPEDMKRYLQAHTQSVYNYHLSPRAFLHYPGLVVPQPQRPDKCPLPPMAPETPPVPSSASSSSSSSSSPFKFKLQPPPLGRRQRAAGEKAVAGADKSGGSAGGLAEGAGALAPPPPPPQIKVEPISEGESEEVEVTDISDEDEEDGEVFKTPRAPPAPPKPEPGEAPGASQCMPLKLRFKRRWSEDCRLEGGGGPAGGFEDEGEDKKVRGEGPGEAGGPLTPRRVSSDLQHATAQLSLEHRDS
To be noted: protein: recombinant; tags: N-terminal GST; dsDNA, one strand shown. The gist of the method: as §1

For test [12], the target named is T7, ETV3L (Homo sapiens, UniProt Q6ZN32 1-361).
T7 sequence: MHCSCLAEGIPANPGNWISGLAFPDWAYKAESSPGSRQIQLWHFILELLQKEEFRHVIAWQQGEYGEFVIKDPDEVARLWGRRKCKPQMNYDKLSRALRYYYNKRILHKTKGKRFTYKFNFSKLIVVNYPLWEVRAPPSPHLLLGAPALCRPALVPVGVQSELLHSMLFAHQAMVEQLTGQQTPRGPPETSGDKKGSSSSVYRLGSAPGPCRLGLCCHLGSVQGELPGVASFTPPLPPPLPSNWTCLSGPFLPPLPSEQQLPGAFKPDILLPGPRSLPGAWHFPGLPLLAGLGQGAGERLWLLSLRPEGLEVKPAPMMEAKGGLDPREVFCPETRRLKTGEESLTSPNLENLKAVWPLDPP
Conditions: protein: recombinant; tags: N-terminal GST; dsDNA, one strand shown. The gist of the method: as §1

Test [13] deals with T8, ETS2 (Homo sapiens, UniProt P15036 1-469).
T8 sequence: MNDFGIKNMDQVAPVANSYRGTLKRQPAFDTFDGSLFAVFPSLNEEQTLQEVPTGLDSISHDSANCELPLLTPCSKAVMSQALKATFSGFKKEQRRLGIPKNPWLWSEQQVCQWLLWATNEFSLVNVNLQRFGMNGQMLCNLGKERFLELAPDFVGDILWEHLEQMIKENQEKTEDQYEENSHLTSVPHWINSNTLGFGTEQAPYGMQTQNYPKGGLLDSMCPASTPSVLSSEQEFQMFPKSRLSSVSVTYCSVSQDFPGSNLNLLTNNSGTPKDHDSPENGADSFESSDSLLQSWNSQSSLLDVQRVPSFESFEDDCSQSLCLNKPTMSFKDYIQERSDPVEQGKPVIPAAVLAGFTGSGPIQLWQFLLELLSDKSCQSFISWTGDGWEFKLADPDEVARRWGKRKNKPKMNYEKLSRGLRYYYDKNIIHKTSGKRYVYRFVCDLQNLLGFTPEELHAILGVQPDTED
Conditions: protein: recombinant; tags: N-terminal GST; dsDNA, one strand shown. An outline of the steps: as §1

Test [14] addresses T9, SPDEF (Homo sapiens, UniProt O95238 1-335).
T9 sequence: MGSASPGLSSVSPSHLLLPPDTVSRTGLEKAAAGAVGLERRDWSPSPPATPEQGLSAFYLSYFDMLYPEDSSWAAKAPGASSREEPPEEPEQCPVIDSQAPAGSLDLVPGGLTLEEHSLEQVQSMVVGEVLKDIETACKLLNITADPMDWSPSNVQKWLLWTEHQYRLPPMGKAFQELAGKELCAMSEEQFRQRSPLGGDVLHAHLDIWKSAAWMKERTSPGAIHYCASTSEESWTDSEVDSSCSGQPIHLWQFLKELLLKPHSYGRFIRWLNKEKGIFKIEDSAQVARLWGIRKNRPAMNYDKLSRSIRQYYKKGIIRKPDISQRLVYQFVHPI
Conditions: protein: recombinant; tags: N-terminal GST; dsDNA, one strand shown. An outline of the steps:
as §1

Test [15] has as its target T10, ETV7 (Homo sapiens, UniProt Q9Y603 1-341).
T10 sequence: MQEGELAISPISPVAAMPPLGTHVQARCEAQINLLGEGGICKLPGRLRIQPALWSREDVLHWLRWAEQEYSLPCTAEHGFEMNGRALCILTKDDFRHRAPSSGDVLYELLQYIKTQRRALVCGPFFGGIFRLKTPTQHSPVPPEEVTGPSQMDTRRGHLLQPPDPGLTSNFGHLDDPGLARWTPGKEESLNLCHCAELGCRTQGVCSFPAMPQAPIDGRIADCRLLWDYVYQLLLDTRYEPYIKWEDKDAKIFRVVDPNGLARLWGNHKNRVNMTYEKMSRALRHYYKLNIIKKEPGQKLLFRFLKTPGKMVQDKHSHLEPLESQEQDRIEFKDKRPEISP
Conditions: protein: recombinant; tags: N-terminal GST; dsDNA, one strand shown. An outline of the steps: as §1

The target in test [16] is T11, ELF5 (Homo sapiens, UniProt Q9UKW6-2 1-255).
T11 sequence: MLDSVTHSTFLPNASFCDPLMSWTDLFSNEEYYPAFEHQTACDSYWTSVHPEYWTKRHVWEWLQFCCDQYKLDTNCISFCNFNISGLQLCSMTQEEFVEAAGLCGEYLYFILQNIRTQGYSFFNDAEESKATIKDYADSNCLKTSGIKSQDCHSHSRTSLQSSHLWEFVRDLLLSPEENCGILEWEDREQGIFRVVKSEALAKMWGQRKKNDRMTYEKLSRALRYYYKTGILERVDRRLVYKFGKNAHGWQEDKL
To be noted: protein: recombinant; tags: N-terminal GST; dsDNA, one strand shown. The gist of the method:
as §1

For test [17], the target named is T12, ETV3 (Homo sapiens, UniProt P41162-2 1-143).
T12 sequence: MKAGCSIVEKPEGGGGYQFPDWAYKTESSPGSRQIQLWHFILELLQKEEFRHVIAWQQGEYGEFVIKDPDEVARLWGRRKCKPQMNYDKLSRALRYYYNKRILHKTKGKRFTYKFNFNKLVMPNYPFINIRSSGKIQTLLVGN
Conditions: protein: recombinant; tags: N-terminal GST; dsDNA, one strand shown. An outline of the steps: as §1

Test [18] concerns the target ETV6 (Homo sapiens, UniProt P41212 1-452). Conditions: protein: recombinant; tags: N-terminal GST; dsDNA, one strand shown. An outline of the steps:
as §1

CRX, sequence (O43186 whole entry): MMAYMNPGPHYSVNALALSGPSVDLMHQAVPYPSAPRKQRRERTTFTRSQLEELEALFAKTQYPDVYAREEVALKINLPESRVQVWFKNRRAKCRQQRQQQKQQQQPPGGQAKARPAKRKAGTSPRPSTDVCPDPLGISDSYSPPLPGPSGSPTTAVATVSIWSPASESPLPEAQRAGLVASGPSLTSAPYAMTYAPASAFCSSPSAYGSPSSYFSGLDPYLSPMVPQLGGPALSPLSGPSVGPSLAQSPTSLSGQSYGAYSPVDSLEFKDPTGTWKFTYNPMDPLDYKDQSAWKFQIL
ETV1, sequence (P50549 whole entry): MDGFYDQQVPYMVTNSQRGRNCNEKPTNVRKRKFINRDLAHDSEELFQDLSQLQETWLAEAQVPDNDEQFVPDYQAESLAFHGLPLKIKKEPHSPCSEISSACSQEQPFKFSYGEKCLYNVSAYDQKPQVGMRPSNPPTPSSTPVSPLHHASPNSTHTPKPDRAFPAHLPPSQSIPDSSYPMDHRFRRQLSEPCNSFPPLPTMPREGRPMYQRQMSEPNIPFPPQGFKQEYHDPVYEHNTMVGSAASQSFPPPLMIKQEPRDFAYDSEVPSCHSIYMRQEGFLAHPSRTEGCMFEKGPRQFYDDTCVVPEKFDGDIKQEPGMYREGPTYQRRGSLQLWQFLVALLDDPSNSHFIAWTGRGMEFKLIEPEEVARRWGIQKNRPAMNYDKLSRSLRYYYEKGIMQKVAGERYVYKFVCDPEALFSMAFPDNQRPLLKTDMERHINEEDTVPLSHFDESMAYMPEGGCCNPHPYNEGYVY
HSF1, sequence (Q00613 whole entry): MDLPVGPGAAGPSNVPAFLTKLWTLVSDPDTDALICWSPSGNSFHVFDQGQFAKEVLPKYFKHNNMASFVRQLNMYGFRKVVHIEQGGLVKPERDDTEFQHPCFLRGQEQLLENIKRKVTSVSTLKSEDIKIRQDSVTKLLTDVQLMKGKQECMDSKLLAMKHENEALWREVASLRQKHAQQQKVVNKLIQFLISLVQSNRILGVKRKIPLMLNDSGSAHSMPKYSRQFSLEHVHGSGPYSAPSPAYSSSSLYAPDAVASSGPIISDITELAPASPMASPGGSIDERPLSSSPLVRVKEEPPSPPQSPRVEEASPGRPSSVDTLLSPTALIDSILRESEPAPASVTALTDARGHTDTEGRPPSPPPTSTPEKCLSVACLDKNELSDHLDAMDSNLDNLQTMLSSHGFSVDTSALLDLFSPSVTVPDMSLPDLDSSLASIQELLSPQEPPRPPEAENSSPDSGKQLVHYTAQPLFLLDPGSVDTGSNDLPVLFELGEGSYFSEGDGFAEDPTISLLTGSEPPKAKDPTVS
ETV6, sequence (P41212 whole entry): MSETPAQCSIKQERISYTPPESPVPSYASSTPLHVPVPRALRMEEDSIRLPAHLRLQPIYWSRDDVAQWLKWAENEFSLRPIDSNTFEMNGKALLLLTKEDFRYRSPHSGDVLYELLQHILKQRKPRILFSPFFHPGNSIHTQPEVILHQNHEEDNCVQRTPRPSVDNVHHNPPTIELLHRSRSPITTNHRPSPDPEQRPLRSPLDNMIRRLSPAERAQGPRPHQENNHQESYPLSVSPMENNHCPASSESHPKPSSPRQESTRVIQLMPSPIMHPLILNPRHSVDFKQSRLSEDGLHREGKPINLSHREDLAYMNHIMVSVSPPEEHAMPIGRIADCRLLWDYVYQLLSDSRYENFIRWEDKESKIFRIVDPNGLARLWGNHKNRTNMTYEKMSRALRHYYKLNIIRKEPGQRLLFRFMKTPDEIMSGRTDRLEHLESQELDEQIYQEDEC
ETV5, sequence (P41161 whole entry): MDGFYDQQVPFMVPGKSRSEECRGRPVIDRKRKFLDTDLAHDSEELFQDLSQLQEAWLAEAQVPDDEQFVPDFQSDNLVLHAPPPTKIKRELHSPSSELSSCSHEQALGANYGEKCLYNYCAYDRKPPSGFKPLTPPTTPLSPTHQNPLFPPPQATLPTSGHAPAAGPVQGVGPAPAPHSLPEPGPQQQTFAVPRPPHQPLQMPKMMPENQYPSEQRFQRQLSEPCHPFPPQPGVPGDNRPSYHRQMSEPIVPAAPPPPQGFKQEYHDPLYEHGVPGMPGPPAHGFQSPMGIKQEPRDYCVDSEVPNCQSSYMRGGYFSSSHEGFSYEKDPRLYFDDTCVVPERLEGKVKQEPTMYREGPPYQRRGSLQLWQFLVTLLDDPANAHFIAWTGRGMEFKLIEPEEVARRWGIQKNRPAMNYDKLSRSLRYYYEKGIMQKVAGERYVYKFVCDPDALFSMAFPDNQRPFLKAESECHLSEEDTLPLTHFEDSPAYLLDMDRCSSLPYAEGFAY
ELF4, sequence (Q99607 whole entry): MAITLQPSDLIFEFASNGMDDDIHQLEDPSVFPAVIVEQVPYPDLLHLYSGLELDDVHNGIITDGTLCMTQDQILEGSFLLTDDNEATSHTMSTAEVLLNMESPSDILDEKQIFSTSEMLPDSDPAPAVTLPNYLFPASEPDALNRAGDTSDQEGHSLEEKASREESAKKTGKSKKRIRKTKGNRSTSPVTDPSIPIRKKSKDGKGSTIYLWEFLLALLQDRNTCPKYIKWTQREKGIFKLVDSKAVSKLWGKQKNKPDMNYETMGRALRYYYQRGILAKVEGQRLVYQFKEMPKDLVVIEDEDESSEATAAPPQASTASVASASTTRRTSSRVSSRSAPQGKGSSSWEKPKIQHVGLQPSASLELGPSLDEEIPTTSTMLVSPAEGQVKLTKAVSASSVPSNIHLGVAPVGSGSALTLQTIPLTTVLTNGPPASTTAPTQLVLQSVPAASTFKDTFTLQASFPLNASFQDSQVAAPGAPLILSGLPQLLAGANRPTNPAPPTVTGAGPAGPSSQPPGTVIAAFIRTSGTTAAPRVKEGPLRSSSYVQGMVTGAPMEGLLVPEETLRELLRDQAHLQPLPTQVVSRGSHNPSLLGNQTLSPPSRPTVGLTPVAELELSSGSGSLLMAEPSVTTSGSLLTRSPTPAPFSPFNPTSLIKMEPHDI

With TAGCTC, the binding signal in test [1] is 1.19 fold enrichment (6-mer frequency, TF over GST control); in [2] it was 1.25 fold enrichment (6-mer frequency, TF over GST control); in test [3], 1.24 fold enrichment (6-mer frequency, TF over GST control); in test [4], 1.19 fold enrichment (6-mer frequency, TF over GST control); in test [5] it was 1.22 fold enrichment (6-mer frequency, TF over GST control); in test [6], 1.26 fold enrichment (6-mer frequency, TF over GST control). The binding signal is 1.37 fold enrichment (6-mer frequency, TF over GST control) in test [7]; 1.17 fold enrichment (6-mer frequency, TF over GST control) in test [8]; 1.46 fold enrichment (6-mer frequency, TF over GST control) in test [9]; 1.21 fold enrichment (6-mer frequency, TF over GST control) in [10]; 1.04 fold enrichment (6-mer frequency, TF over GST control) in test [11]; 1.14 fold enrichment (6-mer frequency, TF over GST control) in [12]. For the same sequence, the binding signal in test [13] was 1.21 fold enrichment (6-mer frequency, TF over GST control); in test [14] it was 1.24 fold enrichment (6-mer frequency, TF over GST control); in test [15] it was 1.24 fold enrichment (6-mer frequency, TF over GST control); in test [16], 1.1 fold enrichment (6-mer frequency, TF over GST control); in [17] it was 1.17 fold enrichment (6-mer frequency, TF over GST control); in test [18], 1.14 fold enrichment (6-mer frequency, TF over GST control).
